Experimental data reported in the supplement of paper PMC11732987, “Enantioselective OTUD7B fragment discovery through chemoproteomics screening and high-throughput optimisation” (Communications Chemistry, 2025).

Experiments:
Test in all cases: log2 ratio of Biotin-Ahx-Ub-VS probe labelling (fragment/DMSO); higher = less target engagement (more negative = stronger competition), active = hit call of the paper (q ≤ 0.05, log2 ratio ≤ -1)
Conditions in all cases: compound concentration: 200 uM; treatment time: 3 h
USP42 = molecular target: T1, USP42 (UniProt Q9H9J4)
T1 sequence (whole entry): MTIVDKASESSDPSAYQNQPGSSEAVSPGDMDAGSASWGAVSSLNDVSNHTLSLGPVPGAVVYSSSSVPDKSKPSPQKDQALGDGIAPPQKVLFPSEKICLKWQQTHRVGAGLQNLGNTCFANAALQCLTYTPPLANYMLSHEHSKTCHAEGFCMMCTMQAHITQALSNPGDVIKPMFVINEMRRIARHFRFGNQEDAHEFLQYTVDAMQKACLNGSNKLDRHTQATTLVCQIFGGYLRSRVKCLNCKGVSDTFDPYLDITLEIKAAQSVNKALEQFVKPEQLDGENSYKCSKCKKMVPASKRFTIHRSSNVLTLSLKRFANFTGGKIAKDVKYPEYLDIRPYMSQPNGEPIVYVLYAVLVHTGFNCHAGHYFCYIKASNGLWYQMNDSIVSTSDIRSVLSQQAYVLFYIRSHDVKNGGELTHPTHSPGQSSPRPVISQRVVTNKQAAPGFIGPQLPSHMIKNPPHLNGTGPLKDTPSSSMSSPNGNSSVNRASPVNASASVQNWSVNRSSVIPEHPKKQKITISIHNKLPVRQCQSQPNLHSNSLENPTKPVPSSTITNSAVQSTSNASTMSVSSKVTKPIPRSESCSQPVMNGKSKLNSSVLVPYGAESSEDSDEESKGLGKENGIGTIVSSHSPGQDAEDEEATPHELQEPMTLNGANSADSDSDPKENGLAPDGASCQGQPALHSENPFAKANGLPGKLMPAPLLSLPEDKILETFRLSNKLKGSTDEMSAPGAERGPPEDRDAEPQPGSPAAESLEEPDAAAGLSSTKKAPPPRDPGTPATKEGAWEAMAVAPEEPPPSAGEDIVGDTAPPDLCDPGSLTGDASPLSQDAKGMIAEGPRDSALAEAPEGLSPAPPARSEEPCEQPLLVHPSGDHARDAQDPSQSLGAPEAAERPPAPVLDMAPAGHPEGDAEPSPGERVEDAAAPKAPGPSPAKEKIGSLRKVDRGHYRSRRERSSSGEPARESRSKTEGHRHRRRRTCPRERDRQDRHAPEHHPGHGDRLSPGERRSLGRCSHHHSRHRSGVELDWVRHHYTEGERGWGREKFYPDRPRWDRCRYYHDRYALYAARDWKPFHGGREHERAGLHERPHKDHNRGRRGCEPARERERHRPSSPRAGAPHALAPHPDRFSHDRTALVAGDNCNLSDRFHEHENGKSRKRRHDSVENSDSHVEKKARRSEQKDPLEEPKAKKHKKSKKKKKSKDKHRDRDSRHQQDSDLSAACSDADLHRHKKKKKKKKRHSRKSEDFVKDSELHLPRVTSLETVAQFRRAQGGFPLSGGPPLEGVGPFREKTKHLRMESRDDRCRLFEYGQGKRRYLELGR
How it was run: (§1)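 The table lists average log2 ratios of fragment over vehicle, from an unpaired t-test on global-median-normalised Spectronaut label-free quantities. Proteins with ≥2 unique peptides were used. Samples were HEK293T lysate (495 µg) treated in triplicate with fragment at 200 µM or vehicle for 3 h, then with Biotin-Ahx-Ub-VS (0.5 µM final) for 1 h, with labelled DUBs NeutrAvidin-enriched and run by diaPASEF LC-MS/MS.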

USP46 = USP46 (UniProt P62068)
How it was run: as §1

USP47 = molecular target: T2, USP47 (UniProt Q96K76)
T2 sequence (whole entry): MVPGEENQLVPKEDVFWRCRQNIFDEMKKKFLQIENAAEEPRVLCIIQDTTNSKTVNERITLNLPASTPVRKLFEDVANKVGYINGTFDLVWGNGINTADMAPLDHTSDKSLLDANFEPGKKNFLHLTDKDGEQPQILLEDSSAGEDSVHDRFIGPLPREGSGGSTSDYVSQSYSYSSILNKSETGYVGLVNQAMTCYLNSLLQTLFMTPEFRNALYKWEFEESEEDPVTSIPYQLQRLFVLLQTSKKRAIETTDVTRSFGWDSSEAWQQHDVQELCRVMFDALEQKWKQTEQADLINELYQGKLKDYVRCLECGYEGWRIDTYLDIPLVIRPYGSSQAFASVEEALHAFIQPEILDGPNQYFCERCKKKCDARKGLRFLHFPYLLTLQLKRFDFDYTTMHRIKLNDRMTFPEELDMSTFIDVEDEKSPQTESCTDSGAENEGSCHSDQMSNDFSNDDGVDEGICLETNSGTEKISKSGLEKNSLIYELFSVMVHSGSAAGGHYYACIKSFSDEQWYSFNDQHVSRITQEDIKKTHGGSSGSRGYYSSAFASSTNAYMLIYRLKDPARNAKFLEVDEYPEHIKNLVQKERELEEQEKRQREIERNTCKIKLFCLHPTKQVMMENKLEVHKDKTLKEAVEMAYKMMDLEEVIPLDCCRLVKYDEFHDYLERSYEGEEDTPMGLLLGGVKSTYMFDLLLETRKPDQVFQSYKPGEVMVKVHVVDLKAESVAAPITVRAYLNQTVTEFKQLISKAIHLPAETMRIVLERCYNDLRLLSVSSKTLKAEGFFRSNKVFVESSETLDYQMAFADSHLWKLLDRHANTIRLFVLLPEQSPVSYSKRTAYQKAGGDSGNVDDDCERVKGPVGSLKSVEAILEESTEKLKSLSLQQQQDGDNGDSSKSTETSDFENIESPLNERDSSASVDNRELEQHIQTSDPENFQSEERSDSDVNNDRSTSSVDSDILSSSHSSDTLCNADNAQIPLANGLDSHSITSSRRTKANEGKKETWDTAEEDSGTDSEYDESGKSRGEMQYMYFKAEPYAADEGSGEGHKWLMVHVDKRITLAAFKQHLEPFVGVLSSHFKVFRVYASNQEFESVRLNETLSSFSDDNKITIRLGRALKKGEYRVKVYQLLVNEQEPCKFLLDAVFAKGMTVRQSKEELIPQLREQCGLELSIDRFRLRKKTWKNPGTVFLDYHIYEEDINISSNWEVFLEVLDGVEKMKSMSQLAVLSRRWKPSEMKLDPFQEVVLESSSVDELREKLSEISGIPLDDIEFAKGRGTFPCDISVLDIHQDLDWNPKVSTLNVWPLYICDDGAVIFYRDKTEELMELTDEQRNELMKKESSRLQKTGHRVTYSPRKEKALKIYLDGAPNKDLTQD
How it was run: as §1

USP48 = molecular target: T3, USP48 (UniProt Q86UV5)
T3 sequence (whole entry): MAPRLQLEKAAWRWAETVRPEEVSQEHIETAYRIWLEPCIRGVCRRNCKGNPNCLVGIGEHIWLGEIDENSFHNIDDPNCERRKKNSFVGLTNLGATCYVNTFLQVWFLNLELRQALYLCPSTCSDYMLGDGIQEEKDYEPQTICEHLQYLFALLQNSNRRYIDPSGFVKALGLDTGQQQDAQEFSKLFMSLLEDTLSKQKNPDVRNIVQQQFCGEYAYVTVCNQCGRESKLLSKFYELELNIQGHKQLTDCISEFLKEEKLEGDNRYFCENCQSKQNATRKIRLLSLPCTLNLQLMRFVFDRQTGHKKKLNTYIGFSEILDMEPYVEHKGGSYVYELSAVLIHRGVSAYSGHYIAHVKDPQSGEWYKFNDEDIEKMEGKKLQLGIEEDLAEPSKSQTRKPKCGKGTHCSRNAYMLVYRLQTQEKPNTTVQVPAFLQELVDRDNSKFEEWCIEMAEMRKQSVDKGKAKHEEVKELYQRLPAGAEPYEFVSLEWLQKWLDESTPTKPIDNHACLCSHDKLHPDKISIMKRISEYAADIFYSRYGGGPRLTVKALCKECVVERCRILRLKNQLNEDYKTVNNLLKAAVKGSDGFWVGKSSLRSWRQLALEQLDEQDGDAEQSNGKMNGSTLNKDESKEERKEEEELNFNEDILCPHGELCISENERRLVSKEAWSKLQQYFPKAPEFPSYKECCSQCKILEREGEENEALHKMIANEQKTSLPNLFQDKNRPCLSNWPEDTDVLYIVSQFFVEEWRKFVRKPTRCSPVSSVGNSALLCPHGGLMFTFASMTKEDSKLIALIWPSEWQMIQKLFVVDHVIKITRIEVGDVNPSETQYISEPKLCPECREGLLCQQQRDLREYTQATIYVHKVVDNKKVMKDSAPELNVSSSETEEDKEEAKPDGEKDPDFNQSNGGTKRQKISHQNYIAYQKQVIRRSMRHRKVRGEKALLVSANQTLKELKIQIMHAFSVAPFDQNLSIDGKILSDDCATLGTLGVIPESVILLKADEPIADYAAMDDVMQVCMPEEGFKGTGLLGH
How it was run: as §1

USP5 = molecular target: T4, USP5 (UniProt P45974)
T4 sequence (whole entry): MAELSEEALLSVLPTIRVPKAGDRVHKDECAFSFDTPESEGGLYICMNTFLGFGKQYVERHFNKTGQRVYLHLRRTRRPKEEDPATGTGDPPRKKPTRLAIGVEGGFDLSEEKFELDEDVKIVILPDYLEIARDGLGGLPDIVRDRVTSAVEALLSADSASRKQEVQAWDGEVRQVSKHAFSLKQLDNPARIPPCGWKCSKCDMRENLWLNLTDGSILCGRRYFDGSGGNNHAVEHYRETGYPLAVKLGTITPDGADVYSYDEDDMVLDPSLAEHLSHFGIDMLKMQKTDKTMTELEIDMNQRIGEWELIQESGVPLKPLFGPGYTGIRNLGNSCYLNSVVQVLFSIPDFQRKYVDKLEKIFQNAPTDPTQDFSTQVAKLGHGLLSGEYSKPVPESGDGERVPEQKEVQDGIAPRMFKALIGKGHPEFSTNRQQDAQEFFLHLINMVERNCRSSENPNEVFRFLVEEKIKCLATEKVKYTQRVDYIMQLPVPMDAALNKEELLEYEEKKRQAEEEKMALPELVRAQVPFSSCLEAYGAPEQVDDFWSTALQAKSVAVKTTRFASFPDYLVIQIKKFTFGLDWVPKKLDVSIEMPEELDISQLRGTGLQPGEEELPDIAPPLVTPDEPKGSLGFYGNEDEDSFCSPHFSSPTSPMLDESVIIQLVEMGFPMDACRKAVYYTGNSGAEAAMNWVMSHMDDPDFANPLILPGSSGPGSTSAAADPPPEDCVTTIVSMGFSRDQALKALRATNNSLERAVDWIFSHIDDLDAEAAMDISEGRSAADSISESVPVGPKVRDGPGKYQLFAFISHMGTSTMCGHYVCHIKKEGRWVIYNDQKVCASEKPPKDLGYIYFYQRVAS
How it was run: as §1

USP54 = USP54 (UniProt Q70EL1)
How it was run: as §1

USP7 = USP7 (UniProt Q93009)
How it was run: as §1

USP8 = molecular target: T5, USP8 (UniProt P40818)
T5 sequence (whole entry): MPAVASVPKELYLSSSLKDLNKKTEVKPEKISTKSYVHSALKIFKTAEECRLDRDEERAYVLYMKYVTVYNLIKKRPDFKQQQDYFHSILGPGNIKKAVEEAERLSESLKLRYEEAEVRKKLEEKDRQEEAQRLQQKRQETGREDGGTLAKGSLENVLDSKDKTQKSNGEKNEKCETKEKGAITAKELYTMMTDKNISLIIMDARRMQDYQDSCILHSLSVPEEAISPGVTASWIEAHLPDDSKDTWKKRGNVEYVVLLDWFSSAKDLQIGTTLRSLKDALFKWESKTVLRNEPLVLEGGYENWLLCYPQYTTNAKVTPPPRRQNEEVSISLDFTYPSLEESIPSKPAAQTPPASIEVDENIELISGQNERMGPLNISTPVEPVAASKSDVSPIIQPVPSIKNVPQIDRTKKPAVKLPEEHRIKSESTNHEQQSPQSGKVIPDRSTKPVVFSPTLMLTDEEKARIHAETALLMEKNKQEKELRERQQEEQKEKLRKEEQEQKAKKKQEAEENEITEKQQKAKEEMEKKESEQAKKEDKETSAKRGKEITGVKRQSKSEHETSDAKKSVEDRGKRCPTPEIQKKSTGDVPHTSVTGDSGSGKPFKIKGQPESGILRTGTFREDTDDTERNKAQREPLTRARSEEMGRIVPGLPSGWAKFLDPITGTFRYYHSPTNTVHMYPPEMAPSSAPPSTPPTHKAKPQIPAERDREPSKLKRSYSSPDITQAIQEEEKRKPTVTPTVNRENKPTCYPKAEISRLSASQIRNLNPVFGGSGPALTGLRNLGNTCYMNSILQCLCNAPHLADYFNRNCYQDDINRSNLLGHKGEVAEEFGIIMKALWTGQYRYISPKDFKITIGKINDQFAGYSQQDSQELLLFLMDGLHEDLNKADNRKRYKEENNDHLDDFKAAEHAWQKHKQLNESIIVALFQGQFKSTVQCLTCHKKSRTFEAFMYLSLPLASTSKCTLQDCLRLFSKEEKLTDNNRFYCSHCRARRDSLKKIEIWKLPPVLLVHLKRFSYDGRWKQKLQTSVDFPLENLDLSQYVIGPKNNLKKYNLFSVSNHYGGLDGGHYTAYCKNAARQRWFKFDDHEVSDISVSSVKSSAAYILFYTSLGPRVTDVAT
How it was run: as §1

USP9X = USP9X (UniProt Q93008)
How it was run: as §1

UniProt O00487 = molecular target: UniProt O00487
How it was run: as §1

Measured: log2 ratio of Biotin-Ahx-Ub-VS probe labelling

Sequence of USP46 (P62068 whole entry): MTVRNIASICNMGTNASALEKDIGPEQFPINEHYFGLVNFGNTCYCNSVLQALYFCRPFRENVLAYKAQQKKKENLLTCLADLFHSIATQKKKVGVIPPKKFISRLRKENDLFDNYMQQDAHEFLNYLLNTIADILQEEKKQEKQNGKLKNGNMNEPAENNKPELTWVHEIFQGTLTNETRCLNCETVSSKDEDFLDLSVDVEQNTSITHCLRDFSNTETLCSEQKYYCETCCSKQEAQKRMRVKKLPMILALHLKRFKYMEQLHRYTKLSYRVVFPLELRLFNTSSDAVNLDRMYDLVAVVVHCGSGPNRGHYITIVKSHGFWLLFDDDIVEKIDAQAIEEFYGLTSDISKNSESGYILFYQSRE
Sequence of USP7 (Q93009 whole entry, looked up): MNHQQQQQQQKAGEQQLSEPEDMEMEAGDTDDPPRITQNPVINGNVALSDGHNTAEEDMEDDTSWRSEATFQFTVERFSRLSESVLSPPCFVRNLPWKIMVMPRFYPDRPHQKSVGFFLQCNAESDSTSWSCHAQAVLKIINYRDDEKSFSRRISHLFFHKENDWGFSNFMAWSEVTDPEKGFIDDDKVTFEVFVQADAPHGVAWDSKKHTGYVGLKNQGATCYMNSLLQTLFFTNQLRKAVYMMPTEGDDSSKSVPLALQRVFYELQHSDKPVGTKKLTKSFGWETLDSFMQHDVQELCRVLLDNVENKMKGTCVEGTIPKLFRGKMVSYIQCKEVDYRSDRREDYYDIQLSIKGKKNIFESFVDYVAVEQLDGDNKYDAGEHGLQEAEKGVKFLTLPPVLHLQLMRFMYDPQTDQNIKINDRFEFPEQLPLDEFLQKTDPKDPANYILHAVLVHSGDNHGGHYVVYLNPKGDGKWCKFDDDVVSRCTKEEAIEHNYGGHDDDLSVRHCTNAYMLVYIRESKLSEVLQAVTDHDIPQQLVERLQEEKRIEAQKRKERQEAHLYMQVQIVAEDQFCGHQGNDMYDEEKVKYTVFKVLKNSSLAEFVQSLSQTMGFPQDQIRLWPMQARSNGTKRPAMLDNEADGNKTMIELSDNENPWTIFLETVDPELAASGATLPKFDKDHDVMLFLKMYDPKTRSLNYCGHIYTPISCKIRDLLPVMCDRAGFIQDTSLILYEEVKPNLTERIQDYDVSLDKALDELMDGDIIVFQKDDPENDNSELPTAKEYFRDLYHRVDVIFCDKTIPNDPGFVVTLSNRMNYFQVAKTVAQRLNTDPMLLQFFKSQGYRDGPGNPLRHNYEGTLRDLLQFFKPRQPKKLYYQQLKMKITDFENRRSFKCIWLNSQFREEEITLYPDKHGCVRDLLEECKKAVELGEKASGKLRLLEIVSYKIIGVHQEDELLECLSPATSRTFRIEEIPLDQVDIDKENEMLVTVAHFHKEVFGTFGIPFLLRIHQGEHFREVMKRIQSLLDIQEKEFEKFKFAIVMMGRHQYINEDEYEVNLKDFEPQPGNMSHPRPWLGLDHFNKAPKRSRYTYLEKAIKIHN
Sequence of UniProt O00487 (O00487 whole entry): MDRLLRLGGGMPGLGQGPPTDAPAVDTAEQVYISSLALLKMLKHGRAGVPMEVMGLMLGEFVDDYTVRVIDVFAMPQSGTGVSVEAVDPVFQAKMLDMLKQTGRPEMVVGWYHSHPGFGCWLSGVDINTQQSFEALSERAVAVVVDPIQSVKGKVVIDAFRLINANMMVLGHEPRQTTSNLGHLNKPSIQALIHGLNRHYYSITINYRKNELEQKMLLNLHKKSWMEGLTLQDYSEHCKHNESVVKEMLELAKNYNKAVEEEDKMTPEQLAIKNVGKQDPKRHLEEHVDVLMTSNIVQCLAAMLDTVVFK
Sequence of USP54 (Q70EL1 whole entry): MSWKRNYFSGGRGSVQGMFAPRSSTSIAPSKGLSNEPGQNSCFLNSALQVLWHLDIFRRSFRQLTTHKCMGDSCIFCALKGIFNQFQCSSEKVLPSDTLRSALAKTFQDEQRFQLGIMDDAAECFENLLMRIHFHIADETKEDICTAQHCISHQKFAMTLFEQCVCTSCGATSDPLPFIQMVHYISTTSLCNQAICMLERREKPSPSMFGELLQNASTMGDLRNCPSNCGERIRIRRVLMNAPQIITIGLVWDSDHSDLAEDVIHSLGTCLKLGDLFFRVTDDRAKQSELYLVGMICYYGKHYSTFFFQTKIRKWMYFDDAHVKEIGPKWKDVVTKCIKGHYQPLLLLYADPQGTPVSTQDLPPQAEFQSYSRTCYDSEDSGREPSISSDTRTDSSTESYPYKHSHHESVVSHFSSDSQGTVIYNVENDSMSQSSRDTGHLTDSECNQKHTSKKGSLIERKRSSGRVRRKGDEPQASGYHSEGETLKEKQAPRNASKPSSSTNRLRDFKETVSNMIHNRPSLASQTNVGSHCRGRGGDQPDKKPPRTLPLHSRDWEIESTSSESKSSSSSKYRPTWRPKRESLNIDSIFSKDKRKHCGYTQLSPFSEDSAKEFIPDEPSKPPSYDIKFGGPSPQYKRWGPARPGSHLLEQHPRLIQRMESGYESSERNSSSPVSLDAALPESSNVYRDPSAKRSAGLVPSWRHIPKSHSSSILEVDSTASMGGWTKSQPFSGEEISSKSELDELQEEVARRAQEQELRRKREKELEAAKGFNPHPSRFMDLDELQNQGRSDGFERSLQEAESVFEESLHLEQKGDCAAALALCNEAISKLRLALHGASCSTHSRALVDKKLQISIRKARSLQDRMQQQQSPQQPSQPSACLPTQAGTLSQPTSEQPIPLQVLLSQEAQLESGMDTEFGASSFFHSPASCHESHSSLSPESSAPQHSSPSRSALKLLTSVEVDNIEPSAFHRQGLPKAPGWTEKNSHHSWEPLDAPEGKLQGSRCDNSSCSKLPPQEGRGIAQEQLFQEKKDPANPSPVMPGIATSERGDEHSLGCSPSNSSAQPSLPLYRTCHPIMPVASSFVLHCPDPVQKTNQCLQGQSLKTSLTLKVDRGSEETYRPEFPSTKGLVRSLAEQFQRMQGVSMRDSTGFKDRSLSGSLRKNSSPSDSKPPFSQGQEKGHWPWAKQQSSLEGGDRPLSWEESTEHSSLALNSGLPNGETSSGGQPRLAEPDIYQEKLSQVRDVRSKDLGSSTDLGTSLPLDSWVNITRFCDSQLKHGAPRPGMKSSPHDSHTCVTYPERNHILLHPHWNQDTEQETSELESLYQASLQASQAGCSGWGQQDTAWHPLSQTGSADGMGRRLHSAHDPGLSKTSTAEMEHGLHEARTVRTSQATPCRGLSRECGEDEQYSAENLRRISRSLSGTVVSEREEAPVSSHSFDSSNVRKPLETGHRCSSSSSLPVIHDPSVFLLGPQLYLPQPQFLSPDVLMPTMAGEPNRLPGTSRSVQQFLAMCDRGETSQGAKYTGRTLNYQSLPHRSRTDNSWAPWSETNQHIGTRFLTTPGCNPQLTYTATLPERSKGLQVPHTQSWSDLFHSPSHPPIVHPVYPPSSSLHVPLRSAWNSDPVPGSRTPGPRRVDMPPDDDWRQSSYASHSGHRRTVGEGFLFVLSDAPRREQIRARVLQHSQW

Cc1cccc(C(CNC(=O)CCl)N2CCOCC2)c1.Cl (stereo not given)
inactive: USP42 -0.208 | USP46 0.086 | USP47 0.268 | USP48 -0.106 | USP5 -0.22 | USP54 -0.0536 | USP7 -0.244 | USP8 -0.417 | USP9X -0.0494 | UniProt O00487 0.181
